In the library only some 7.1% were active in any assay of this set; here they are far more common.
MCF10A rerep = DNA re-replication induction in MCF 10a cells; MCF 10A DNA re-replication, Hoechst nuclear intensity, 48 h; Potency, µM (doses to about 46.1 µM), for the others: at the top dose activity, positive = re-replication, most hits filed as activators; hit rate 2.9% among 350,000; AID 624296; further: % of control where 0% means no effect; nearly all actives have a fitted effect of over 50% in size
AT treatment = candidate therapy for ataxia-telangiectasia; F2112 A-T fibroblasts, KAP-1 phosphorylation AlphaLISA; neocarzinostatin DNA damage 30 min before lysis; Potency, µM (doses to about 57.5 µM), for the others: top-dose activation, actives largely listed as activators; hit rate 0.19% among 320,000; further: % of control where 0% means no effect; nearly all actives have a fitted effect of over 45% in size
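hTERT-immortalized A-T patient fibroblasts (F2112), 500 cells/well in OPTI-MEM, 1% FBS, got compounds for 60 min, then NCS for 30 min at 37C. Lysates were then assayed for phospho-KAP-1 by AlphaLISA (anti-pKAP1 donor, anti-KAP1 acceptor beads), 6 hr at 25C.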
p53 reactivator = re-activators of mutant p53; H1299 p53-A138V BP100-luciferase reporter, luminescence, 24 h; Potency, µM (top dose mostly 92.2 µM), for inactives: at the top dose activity change, positive = activation, usual class: activators; hit rate 0.063% among 320,000; AID 504706; further: % of control where 0% means no effect; nearly all actives have a fitted effect of over 45% in size
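H1299 (p53-null), stable ts p53-A138V + BP100-Luc; 1000 cells/well, Opti-MEM/10% FBS; cpd 4 pt, 1:5; 24 h, 37 deg C, 5% CO2; detection reagent 10 min RT; luminescence.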
ELG1 repair inh = blocks ELG1-dependent DNA repair in HEK293T cells. HEK293T ELG1-luciferase reporter, luminescence, 16 h; DNA damage induced by 5-fluorouridine. AID 504467. Potency, µM (highest dose often 46.1 µM), for the others: at the top dose activity change, negative = inhibition, most hits filed as inhibitors. hit rate 2.3% among 330,000; further: on the % scale 0 is the no-effect control and ±100 the full control effect; nearly all actives have a fitted effect of over 55% in size
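Reporter activity after DNA damage by 5-fluorouridine is monitored. Compound-treated cells incubate 16 hr at 37 °C, then ONE-Glo is added for 30 min before luminescence reading.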
ELG1 genotox = induces genotoxicity in HEK293T cells with luciferase-tagged ELG1; HEK293T ELG1-luciferase reporter, luminescence, 16 h; Potency, µM (series often up to 46 µM), for inactives: at the top dose activity change, positive = activation, actives largely listed as activators; hit rate 1.3% among 330,000; AID 504466; further: % of control where 0% means no effect; nearly all actives have a fitted effect of over 60% in size
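Quantitative HTS format in 1536-well plates. HEK293T ELG1-luciferase reporter cells receive test compound and are incubated 16 hr at 37 °C, 5% CO2; ONE-Glo added, 30 min room temperature, then luminescence read.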
SW480 rereplic = DNA re-replication induction in SW480 cells | SW480 DNA re-replication, Hoechst DNA content imaging, 48 h | Potency, µM (highest dose often 46.1 µM), inactives show at the highest dose re-replication activation, most hits filed as activators | hit rate 1.8% among 340,000; further: % of control where 0% means no effect; nearly all actives have a fitted effect of over 55% in size
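Treated cells incubate 48 hr (37 C, 5% CO2), are stained 40 min with Hoechst, and nuclear fluorescence is enumerated; a rise in nuclei with high DNA signal marks re-replication.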
Starred values were filed as active, the others as inactive; [ ] = remark or other dose. The call rests on the fitted dose curve; in most records, active means well fitted curve in the direction sought with a large enough effect; inconclusive means small, poorly fitted or top-dose-only effect, or another doubt; inactive means no such curve, though single readings can be large; an effect the other way counts as inactive or inconclusive. Potency means the concentration at half of the fitted maximal effect.

`Cc1ccc(C(=O)Nc2cccc(S(=O)(=O)N3CCCCC3)c2)cc1[N+](=O)[O-]` gave MCF10A rerep inconclusive, AT treatment 1%, p53 reactivator -5%, ELG1 repair inh 11µM*, ELG1 genotox -5% and SW480 rereplic -31%.
O=C(NCCc1c[nH]c2ccccc12)c1cnc2sccn2c1=O was read as MCF10A rerep 1%, AT treatment 2%, p53 reactivator inconclusive, ELG1 repair inh inconclusive, ELG1 genotox 8.2µM* and SW480 rereplic 5%.
Screening CC(C)(C)OC(=O)N(CCc1ccccc1)Cc1ccccc1OCc1cccc(NC(=O)C2CCCC2)c1 returned MCF10A rerep 17% and SW480 rereplic 12%.
Screening Cc1cccc(-n2c(-c3ccco3)nc3nc4ccccc4nc32)c1 returned AT treatment 0%, p53 reactivator -2%, ELG1 repair inh 10% and ELG1 genotox 0%.
`COc1ccc(-c2nc(N3CCC(C)CC3)[nH]c(=O)c2C#N)cc1` gave MCF10A rerep 3.7µM*, AT treatment 0%, p53 reactivator -1%, ELG1 repair inh 0%, ELG1 genotox 3% and SW480 rereplic inconclusive.
COCCNc1nnnc2c1sc1nc(N3CCOCC3)c3c(c12)CCCC3 was read as AT treatment 0%, p53 reactivator -12%, ELG1 repair inh inconclusive and ELG1 genotox -4%.
For O=C1C=CC(=O)N1CCCCCCCCCCN1C(=O)C=CC1=O the results were MCF10A rerep inconclusive and SW480 rereplic 6.5µM*.
Screening O=C1C=CC(=O)N1Cc1ccncc1 returned MCF10A rerep -3% and SW480 rereplic -4%.
`Cc1ccc(Sc2c(C=O)c3ccccc3n2C)cc1` gave MCF10A rerep inconclusive, AT treatment 28%, p53 reactivator -12%, ELG1 repair inh 5.8µM*, ELG1 genotox -11% and SW480 rereplic 15µM*.
O=C(NCc1ccccn1)Nc1cccc(F)c1 was read as MCF10A rerep -19%, AT treatment 3%, p53 reactivator 20%, ELG1 repair inh inconclusive, ELG1 genotox 12% and SW480 rereplic -17%.
For N#CCSc1nc2c(c(C3CC=CCC3)c1C#N)CCC2 (stereo unspecified) the results were MCF10A rerep 21µM*, AT treatment 4%, p53 reactivator -8%, ELG1 repair inh 7%, ELG1 genotox inconclusive and SW480 rereplic 0%.
Screening O=C(NC(=O)c1ccccc1)Nc1ccc(Cl)cn1 returned MCF10A rerep -3%, AT treatment 50%, p53 reactivator 21%, ELG1 repair inh inconclusive, ELG1 genotox 1.5µM* and SW480 rereplic -5%.
Cc1[nH]c(C(=O)N/N=C/c2ccc(C(=O)O)cc2)c(C)c1C(=O)N/N=C/c1ccc(C(=O)O)cc1 was read as MCF10A rerep -1%, AT treatment 8%, p53 reactivator -2%, ELG1 repair inh 3%, ELG1 genotox 0% and SW480 rereplic -4%.
For CCOc1ccc(OCCn2c(S(=O)(=O)O)nc3c(N)ncnc32)cc1 the results were MCF10A rerep 1%, AT treatment 0%, p53 reactivator -2%, ELG1 repair inh -14%, ELG1 genotox -1% and SW480 rereplic 0%.
COc1nc(-c2ccccc2)ccc1-c1noc(-c2ccco2)n1 was read as MCF10A rerep 14%, AT treatment 2%, p53 reactivator inconclusive, ELG1 repair inh inconclusive, ELG1 genotox 21µM* and SW480 rereplic 0%.
Screening Cc1cc(F)ccc1NC(=O)Nc1ccc2c(c1)OCO2 returned MCF10A rerep -3%, AT treatment -22%, p53 reactivator inconclusive, ELG1 repair inh inconclusive, ELG1 genotox inconclusive and SW480 rereplic 8%.
O=C(N/N=C/c1ccc(OC(=O)c2ccc(Br)cc2)cc1)c1ccncc1 was read as MCF10A rerep -1%, AT treatment 11%, p53 reactivator 1%, ELG1 repair inh 14%, ELG1 genotox -10% and SW480 rereplic -11%.
Screening CCOc1ccc(-n2nc3c(=O)n(CCN4CCCCC4)nc(C)c3c2C)cc1 returned MCF10A rerep 0%, AT treatment -1%, p53 reactivator -4%, ELG1 repair inh -12%, ELG1 genotox -1% and SW480 rereplic 23µM*.
CCN(C(=O)c1cnc(NC(C)C)cc1C(F)(F)F)c1ccc(Cl)cc1 was read as MCF10A rerep -1%, AT treatment 8%, p53 reactivator -3%, ELG1 repair inh 18µM*, ELG1 genotox -15% and SW480 rereplic -5%.
`Clc1ccc(-n2nnnc2-c2cnc(-c3ccncc3)nc2-c2cccs2)cc1` gave MCF10A rerep inconclusive, AT treatment 6%, p53 reactivator -11%, ELG1 repair inh inconclusive, ELG1 genotox -4% and SW480 rereplic inconclusive.
For CCOc1ccc(-c2cc(C(=O)N3CCN(C)CC3)c3ccccc3n2)cc1 the results were MCF10A rerep -3%, AT treatment 5%, p53 reactivator 28%, ELG1 repair inh inconclusive, ELG1 genotox inconclusive and SW480 rereplic 1%.
Screening O=C(NCCN1C(=O)S/C(=C\c2ccc(Cl)c(Cl)c2)C1=O)C1COc2ccccc2O1 (stereo unspecified) returned MCF10A rerep 5%, AT treatment -2%, p53 reactivator -3%, ELG1 repair inh -12%, ELG1 genotox -5% and SW480 rereplic 5%.
For CN1CCN(C2=Cc3cc(Cl)ccc3Sc3cc(F)ccc32)CC1 the results were MCF10A rerep 13µM*, AT treatment 7%, p53 reactivator 0%, ELG1 repair inh -20%, ELG1 genotox 14% and SW480 rereplic inconclusive.
CS(=O)(=O)c1ccc(S(=O)CC(=O)OCc2ccccc2)c([N+](=O)[O-])c1 (stereo unspecified) was read as MCF10A rerep 4.1µM*, AT treatment -9%, p53 reactivator -12%, ELG1 repair inh inconclusive, ELG1 genotox 3% and SW480 rereplic -40%.

Assay outcomes as filed in PubChem BioAssay.
